Experimental findings from PubChem BioAssay AID1159537 (DiRusso Lab, Biochemistry Department, University of Nebraska, 2015) are described below.

Screen size: about 44,000 compounds; about 370 (0.84%) were called active. No rule for the calls is given here. What follows is part of a selection rich in actives, with near analogues and random picks from the rest.

The assay can be described thus: inducers of TAG accumulation in Chlamydomonas, primary screen, qHTS, Chlamydomonas reinhardtii (AID 1159537).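 Also: hits raise Nile Red signal meaning more stored TAG.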 The settings on record: Nile Red fluorescence, 72 h, screened at 10 µM (by protocol). On the technique in general: qHTS replaces the single test concentration by a dilution series.
For `O=C(Nc1cccc(Cl)c1Cl)c1ccc(CN2CCOCC2)cc1`, the compound was called inactive. Turning to `CC(=O)NC1=C(N2CCN(Cc3ccccc3)CC2)C(=O)c2ccccc2C1=O`, the outcome was active. On to `Cc1ccc(C(=O)CNc2ccc(F)cc2)cc1`, for which the result was inactive. For `CC1=C(C(=O)Nc2ccc(C)cn2)C(c2cccc(Cl)c2Cl)C2=C(CCCC2=O)N1` (stereo not given), the call was inactive. Turning to `NC(=O)CN(Cc1ccccc1Cl)S(=O)(=O)c1ccc(Cl)cc1`, the result was inactive.

On to `COc1ccc(C2C(=C(O)c3ccc(C)cc3)C(=O)C(=O)N2c2ccccn2)cc1` (stereo not given), for which the call was inactive.

Regarding `O=C(COc1ccc(F)cc1)NCc1ccco1`, the compound was classed as inactive. As to `CCCCOc1ccc(N2C(=O)CC(N3CCN(c4ccccn4)CC3)C2=O)cc1` (stereo not given), the call was inactive. On to `Cn1c(SCC(=O)Nc2cccc([N+](=O)[O-])c2)nc2ccccc21`, for which the compound was classed as inactive.

On to `COc1ccccc1OCCNc1cc(N2CCOCC2)ccc1[N+](=O)[O-]`, for which the compound was called inactive. As to `CC(=O)c1ccc(NC(=O)COc2ccc(Br)c(C)c2)cc1`, the result was inactive. On to `O=C(c1ccc(C#CC2(O)CCCCC2)cc1)N1CCN(c2ccccc2Cl)CC1`, for which the outcome was inactive. Under `COc1ccccc1CNC1CCC(C)C1` (stereo not given) stands “inactive”; under `CCOc1ccccc1NC1=NS(=O)(=O)c2ccccc21`, “inactive”. Under `O=C1CC(N2CCc3ccccc3C2)C(=O)N1c1ccc([N+](=O)[O-])cc1` (stereo not given) stands “active”; under `Clc1ccc(OCCCCN2CCOCC2)c(Br)c1`, “active”. In the case of `CC(=O)c1ccc(-c2ccc(C=O)o2)cc1` it was “inactive”; in that of `Cc1ccc(N2CCN(C3CCCCCC3)CC2)cc1`, “active”. In the case of `CC1CCCN(CCCCOc2ccccc2F)C1` (stereo not given), the result was inactive. Consider `Cc1ccc(S(=O)(=O)N2CCC(N3CCCCCC3)CC2)cc1`, for which the compound was classed as inactive. For `NC(=O)CCSc1ccc(Cl)cc1`, the compound was called inactive.

For the compound `COc1ccc(C(=O)NCCCN2CCOCC2)cc1Br`, the result was inactive. Take `CCN1CCN(C2CCN(Cc3ccccc3)CC2)CC1`: the result was inactive. In the case of `CCOc1ccc(NC(=O)C(=O)NCc2ccccc2OC)cc1`, the compound was classed as inactive.

`CNC(=O)CN(c1ccc(F)cc1)S(C)(=O)=O`: the call was inactive. Under `CC(=O)c1nc2cc([N+](=O)[O-])ccc2n1Cc1ccccc1` stands “active”; under `COc1ccccc1N1CCN(S(=O)(=O)c2cccc3cccnc23)CC1`, “inactive”. As to `CCC(=O)Nc1ccccc1C(=O)N1CCN(Cc2ccccc2)CC1`, the call was inactive. For `CN(C)CCCn1cnc2ccccc21`, the compound was classed as inactive. As to `O=C(c1cccc([N+](=O)[O-])c1)c1ccc2c(c1)C(=O)N(c1nccs1)C2=O`, the compound was called inactive. Under `O=C(COc1ccc(Cl)cc1)Nc1ccc(F)c(F)c1` stands “inactive”; under `CCc1ccc(OCC(=O)Nc2ccc(F)cc2)cc1`, “inactive”; under `CC(=O)c1nc2ccccc2n1Cc1ccccc1`, “inactive”. Consider `COc1ccc(CSc2nnc(-c3ccc(Cl)cc3Cl)o2)cc1[N+](=O)[O-]`, for which the compound was classed as inactive. For `O=C(Nc1ccc(OCC(=O)N2CCOCC2)cc1)c1cc(F)c(F)cc1Cl`, the compound was called inactive.
